Where a name gives a salt, the structure may show the parent alone.

Our source for the phenotypically active values is the supplement of paper PMC7411054.

The test system of the first experiment is HepG2-CANX-COX4. As to the kind of experiment: phenotypically active (imaging signature differs from DMSO and reproducible) at any of 0.3-9 uM (binary (1 = active, 0 = inactive)); higher = active. The settings on record: treatment time: 24 h. Summed up:
(§1)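 Four wells per concentration (0.3, 1, 3 or 9 µM) were treated for 24 h in each of fifteen gene-edited reporter lines from A549, HepG2 and WPMY1 cells, then imaged live. After normalising live-cell features to solvent control wells, deviation was defined as ≥3 of 4 wells lying past the 95th percentile of control Euclidean distances. Reproducibility was defined as a median replicate Pearson correlation above the 95th percentile of non-replicates. Both had to hold for phenotypic activity.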
`O=c1[nH]cnc2ccccc12`: the phenotypically active was 0 (inactive).
On the same count and under the same terms, in the case of `S=P(N1CC1)(N1CC1)N1CC1` [thiotepa] it was 0 (inactive).
`C[C@](N)(Cc1ccc(O)c(O)c1)C(=O)O` [methyldopa]: the phenotypically active was 0 (inactive).
On the same count and under the same terms, in the case of `CC1CCC(C(C)C)C(O)C1` [L-menthol] it was 0 (inactive); in that of `CCCCC1=NC2(CCCC2)C(=O)N1Cc1ccc(-c2ccccc2-c2nnn[nH]2)cc1` [irbesartan], 0 (inactive); in that of `CC(=O)Oc1ccccc1C(=O)O` [aspirin], 0 (inactive).
Same read-out and setting: in the case of `CC(C(=O)O)c1ccc(C(=O)c2cccs2)cc1` (stereo not given) [suprofen] it was 0 (inactive).
For `FC(F)OC(F)C(F)(F)F` (stereo not given) [desflurane], the phenotypically active was 0 (inactive).
As for `CC(C)NCC(O)c1ccc(NS(C)(=O)=O)cc1` (stereo not given) [sotalol], the phenotypically active is 0 (inactive).
On the same count and under the same terms, the value for `COc1ccc(C(C)=O)c(O)c1` [2'-Hydroxy-4'-Methoxyacetophenone] was 0 (inactive).
For `CC(=O)[C@H]1CC[C@H]2[C@@H]3CCC4=CC(=O)CC[C@]4(C)[C@H]3CC[C@]12C` [progesterone], the phenotypically active was 0 (inactive).

The next experiment has as its system HepG2-GM130-SQSTM1. The description is as above. The settings on record: treatment time: 24 h. Summed up: as §1
For the compound `CN1C(=O)CC(C)(c2ccccc2)C1=O` (stereo not given) [methsuximide], the phenotypically active was 0 (inactive).
The same measure, in the same setting: in the case of `O=C(NCCO)c1cc(C(=O)NCCO)cc(C(=O)NCCO)c1` it was 0 (inactive); in that of `CO[C@H]1C=CO[C@@]2(C)Oc3c(C)c(O)c4c(O)c(c5c(nc6cc(C)ccn65)c4c3C2=O)NC(=O)C(C)=CC=C[C@H](C)[C@H](O)[C@@H](C)[C@@H](O)[C@@H](C)[C@H](OC(C)=O)[C@@H]1C` [Rifaximin], 0 (inactive); in that of `N#Cc1ccc(C(c2ccc(C#N)cc2)n2cncn2)cc1` [Letrozole], 0 (inactive).
Same read-out and setting: in the case of `NC(=O)c1cccc(-c2cccc(OC(=O)NC3CCCCC3)c2)c1` it was 0 (inactive); in that of `O=C(Nc1cccnc1)c1cc(-c2ccnc(F)c2)ccc1OCc1ccccc1`, 0 (inactive); in that of `O=C(O)CCCC[C@@H]1SC[C@@H]2NC(=O)N[C@@H]21` [Biotin], 0 (inactive).
Turning to `NS(=O)(=O)c1cc2c(cc1Cl)NC(C(Cl)Cl)NS2(=O)=O` (stereo not given) [trichlormethiazide], the phenotypically active was 0 (inactive).
The same measure, in the same setting: in the case of `CCn1c(=O)c2cc(C(N)=O)c(N)nc2n(C2CC2)c1=O` it was 0 (inactive); in that of `CCCSc1nc2c(c(=O)n1-c1ccccc1)SCC2`, 0 (inactive).
Still for that read-out and setting: the value for `COc1cc(C#N)ccc1S(=O)(=O)Nc1ccc2c(c1)cc(C)c(=O)n2C` was 0 (inactive); that for `CC(C)(C)NC[C@H](O)COc1nsnc1N1CCOCC1` [timolol] was 0 (inactive); that for `CC[N+](CC)(CC)CCC(O)(c1ccccc1)C1CCCCC1` (stereo not given) [tridihexethyl] was 0 (inactive).
Same read-out and setting: in the case of `COC(=O)C1=CO[C@@H](O[C@@H]2O[C@H](CO)[C@@H](O)[C@H](O)[C@H]2O)[C@H]2[C@@H]1C(=O)C[C@@H]2C` [Verbenaline] it was 0 (inactive).
For `Nc1ncnc2c1ncn2[C@H]1O[C@@H](C(=O)N2CCN(CC(=O)Nc3cccc4c3CNC4=O)CC2)[C@H](O)[C@@H]1O`, the phenotypically active was 0 (inactive).
Same read-out and setting: in the case of `COc1ccc2cc(CCC(C)=O)ccc2c1` [nabumetone] it was 0 (inactive).
On the same count and under the same terms, in the case of `CC(C)c1ccc2oc3nc(N)c(C(=O)O)cc3c(=O)c2c1` [Amlexanox] it was 0 (inactive).
Same read-out and setting: the value for `O=C(/C=C/N1C[C@H]2C[C@@H]1CN2c1ccccn1)c1ccccc1O` was 0 (inactive); that for `C#CCN(C)Cc1ccccc1` [pargyline] was 0 (inactive); that for `Cc1nc2c(O)cccc2c(=O)[nH]1` was 0 (inactive).
For the compound `CC(C)Cn1c(=O)n(C)c(=O)c2[nH]cnc21`, the phenotypically active is 0 (inactive).
The same measure, in the same setting: the value for `COc1ccccc1OCC(O)CN1CCN(CC(=O)Nc2c(C)cccc2C)CC1` (stereo not given) [ranolazine] was 0 (inactive).
The same measure, in the same setting: in the case of `COC(=O)c1c(C)cc(OC(=O)c2c(C)cc(O)c(C=O)c2O)c(C)c1O` [Atranorin] it was 0 (inactive); in that of `CC(C)NCCCC1(C(N)=O)c2ccccc2-c2ccccc21` [indecainide], 0 (inactive).
Same read-out and setting: in the case of `O=C1c2ccccc2C(Cc2ccncc2)(Cc2ccncc2)c2ccccc21` it was 0 (inactive); in that of `CC1=NN(c2ccc(C(=O)O)cc2)C(=O)/C1=C\c1ccc(-c2cc(C)c(C)cc2[N+](=O)[O-])o1`, 0 (inactive).
On to `CCCC(=O)Nc1ncnc2c1ncn2[C@@H]1O[C@@H]2COP(=O)(O)O[C@H]2[C@H]1OC(=O)CCC` [Dibutyryl-cAMP, sodium salt], for which the phenotypically active was 0 (inactive).
Same read-out and setting: the value for `CCO[C@@H](Cc1ccc(OCCc2ccc(OS(C)(=O)=O)cc2)cc1)C(=O)O` [Tesaglitazar] was 0 (inactive); that for `O=c1[nH]cnc2ccccc12` was 0 (inactive); that for `S=P(N1CC1)(N1CC1)N1CC1` [thiotepa] was 0 (inactive).
Still for that read-out and setting: the value for `C[C@](N)(Cc1ccc(O)c(O)c1)C(=O)O` [methyldopa] was 0 (inactive).
On the same count and under the same terms, in the case of `CC1CCC(C(C)C)C(O)C1` [L-menthol] it was 0 (inactive).
Take `CCCCC1=NC2(CCCC2)C(=O)N1Cc1ccc(-c2ccccc2-c2nnn[nH]2)cc1` [irbesartan]: the phenotypically active is 0 (inactive).
On the same count and under the same terms, the value for `CC(=O)Oc1ccccc1C(=O)O` [aspirin] was 0 (inactive); that for `CC(C(=O)O)c1ccc(C(=O)c2cccs2)cc1` (stereo not given) [suprofen] was 0 (inactive); that for `FC(F)OC(F)C(F)(F)F` (stereo not given) [desflurane] was 0 (inactive).
Same read-out and setting: the value for `CC(C)NCC(O)c1ccc(NS(C)(=O)=O)cc1` (stereo not given) [sotalol] was 0 (inactive); that for `COc1ccc(C(C)=O)c(O)c1` [2'-Hydroxy-4'-Methoxyacetophenone] was 0 (inactive).
Same read-out and setting: the value for `CC(=O)[C@H]1CC[C@H]2[C@@H]3CCC4=CC(=O)CC[C@]4(C)[C@H]3CC[C@]12C` [progesterone] was 0 (inactive).
